This is one part of a sample in which hits are shown more often than they occur.
ST2 inh: inhibitors of human ST2 (IL1RL1) binding to IL-33. 78,000 tested, 2.3% active. inhibition, % for hits at 17 µM. Q01638. AlphaLISA ST2-Fc/biotin-IL-33 interaction, 1 h; in the data active = inhibition above about 30%
Target sequence (Q01638 whole entry, looked up): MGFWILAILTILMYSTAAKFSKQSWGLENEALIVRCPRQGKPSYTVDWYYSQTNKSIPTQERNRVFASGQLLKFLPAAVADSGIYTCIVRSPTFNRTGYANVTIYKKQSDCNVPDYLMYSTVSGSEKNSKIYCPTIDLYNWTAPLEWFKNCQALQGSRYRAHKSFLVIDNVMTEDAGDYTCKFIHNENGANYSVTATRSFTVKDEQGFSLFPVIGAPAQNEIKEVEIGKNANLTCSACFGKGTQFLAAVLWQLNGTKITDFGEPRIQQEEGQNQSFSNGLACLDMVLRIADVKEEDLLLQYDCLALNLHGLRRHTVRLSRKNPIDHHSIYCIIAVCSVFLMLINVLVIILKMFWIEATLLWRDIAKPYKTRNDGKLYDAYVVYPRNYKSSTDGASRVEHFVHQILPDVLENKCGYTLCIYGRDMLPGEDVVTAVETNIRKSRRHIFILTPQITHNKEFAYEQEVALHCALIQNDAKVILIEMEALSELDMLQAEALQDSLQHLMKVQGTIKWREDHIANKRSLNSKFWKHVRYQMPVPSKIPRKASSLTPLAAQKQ
* = called active by the depositor; i = inactive; ! = a repeat was not active.

SMILES	ST2 inh
Nc1nc(-c2cc3ccccc3oc2=O)nc2c1c(=O)oc1ccccc12	i
O=C(COc1ccccc1)OCC(=O)N1c2ccccc2Sc2ccccc21	i
CCn1cc(C(=O)NC2CCCCCC2)c2c3ccccc3n(C)c2c1=O	i
CC(C)C(=O)NC(Nc1ccc(Cl)cc1)C(Cl)(Cl)Cl (configuration not stated)	i
O=C(C(=O)N1CCCN2CCCC2C1)c1ccco1 (configuration not stated)	i
COc1ccccc1N1CCN(C(=O)c2ccc3nc4ccccc4c(=O)n3c2)CC1	i
CCc1cccc(-n2c(-c3ccco3)nc3c(cnn3-c3ccc(F)cc3)c2=O)c1	i
Cc1ccc2c(C)ccc(O)c2n1	31%*
O=C(c1ccnnc1)N1CCn2nc(C(=O)N3CCCC3)cc2C1	i
O=C(Nc1nnc(Cc2ccc(F)cc2)s1)C1CCCCC1	i
O=C(NCc1ccccc1)N1Cc2[nH]cnc2C[C@H]1c1nc(-c2ccc3c(c2)OCO3)no1	i
CCCCC(=O)N1c2ccccc2NC2=C(C(=O)CC(C)(C)C2)C1c1ccc2c(c1)OCO2 (configuration not stated)	i
N#C/C(=C\c1ccc2c(c1)OCO2)c1nc2ccccc2[nH]1	i
COc1ccc(NC(=O)C2C3CCC=CCCC32)cc1 (configuration not stated)	i
COc1ccc(N=Cc2c(O)c([N+](=O)[O-])cc3oc4c(c23)CCCC4)cc1	i
CN(C)C(=O)c1cc(F)c(F)c(F)c1F	i
CCOc1ccc(C2C3=C(CC(C)(C)CC3=O)Nc3nc(SCC)[nH]c(=O)c32)cc1 (configuration not stated)	i
COc1ccc(C(=O)N[C@H]2C[C@@H](c3nc(-c4ccc(OC(F)(F)F)cc4)no3)N(C)C2)cc1	i
CCN1C(=Nc2cccnc2)SCC1(O)c1ccccc1 (configuration not stated)	33%*
COc1cc(/C=C2\C(=O)N(c3ccc(Cl)c(C(=O)O)c3)N=C2C)cc([N+](=O)[O-])c1O	80%*
FC(F)(F)c1nnc2n1N=C(c1ccc(Br)cc1)CS2	i
CCOc1cc(/C=C2/NC(=O)NC2=O)c(Br)cc1O	i
CC(C)CCNC(=O)CCS(=O)(=O)c1cccc2nonc12	60%*
CCc1c(C)cc(C(=O)N2CCC3(CCNC(=O)CC3)CC2)c(=O)n1C	i
Cc1cc(C)c(C#N)c(SCC(=O)Nc2cccc3cccnc23)n1	i
SMILES	ST2 inh
COc1ccc(NC(=O)N[C@H]2C[C@@H](c3nc(-c4ccc(OC)cc4)no3)N(C)C2)cc1	i
CC(C)(C)c1ccc(S(N)(=O)=O)cc1	i
CCCSC1=C(C#N)C2(CCCC2)C(C#N)=C(N)N1	i
Nc1nc(N)nc(-c2ccc(Oc3ccccc3)cc2)n1	i
CCCc1nc(N)c(C#N)c(-c2ccc(OC)cc2)c1CC	i
CCOc1cc2c(cc1OCC)C(c1ccc(OC)c(OC)c1)OC(=O)C2 (configuration not stated)	i
Cc1ccn2c(=O)cc(CN3CCCC(N4CCCC4=O)C3)nc2c1 (configuration not stated)	i
CS(=O)(=O)c1ncc(CN2CCC[C@H]2C(N)=O)n1CCCc1ccccc1	i
Cc1cc(Cc2ccc(NC(=O)c3cccs3)c(C)c2)ccc1NC(=O)c1cccs1	i
O=C(C1=CCCC1)N1CCCC(Nc2cccc(F)c2)C1 (configuration not stated)	i
COc1ccc(/C=C2\SC(N3CCCCC3)=NC2=O)cc1OC	i
CN(C)c1ccc(/C=C(\C#N)c2nc(-c3ccc(Br)cc3)cs2)cc1	53%*
Cc1ccc2nc(-c3c[nH]c4ccccc34)c(NC3CCCC3)n2c1	i
CC1=NN(c2ccc(Cl)c(C(=O)O)c2)C(=O)/C1=C\c1ccc(-c2cccc([N+](=O)[O-])c2)o1	i
O=C(NC(c1ccccc1)c1ccccc1)C1CC1c1ccccc1 (configuration not stated)	i
O=C(NCCN1CCOCC1)c1ccc2c(c1)N(Cc1cccc(Cl)c1)C(=O)CS2	i
O=[N+]([O-])c1cccc(/C=C/c2ccccn2)c1	37%*
COc1cccc(C(=O)Oc2ccc(N3C(=O)C4C5CCC(C5)C4C3=O)cc2)c1 (configuration not stated)	i
CCc1ncc(C(O)c2ccc(C)cc2)n1C (configuration not stated)	i
O=[N+]([O-])c1cccc(C(=Nc2ccccc2)NO)c1	i
CC1C(=O)C(C)C(c2ccc(N(C)C)cc2)NC1c1ccc(N(C)C)cc1 (configuration not stated)	36%*!
Cc1cccc2oc(-c3cccc(N=Cc4cc([N+](=O)[O-])cc([N+](=O)[O-])c4O)c3)nc12	i
CC1=C(C#N)C(=O)NC(=O)/C1=C\c1ccc(-c2cc(C)c(C)cc2[N+](=O)[O-])o1	34%*
Cc1cccc(NC2CCS(=O)(=O)C2)c1 (configuration not stated)	i
CC1CCN([C@@H]2[C@H](O)[C@H](CO)O[C@@H]2CNC(=O)c2cccs2)CC1	i
SMILES	ST2 inh
COCCN1C(=O)CC(CC(=O)N2CCCC(c3nc4ccccc4[nH]3)C2)(c2ccccc2F)C1=O (configuration not stated)	i
O=C(CN(C1CCCCC1)S(=O)(=O)c1ccc(Br)cc1)NC1CC1	i
O=C(CN1C(=O)S/C(=C\c2ccccc2OCc2cccc(F)c2)C1=O)N1CCOCC1	30%*
O=C1c2ccccc2C(=O)N1CC(O)COc1ccccc1 (configuration not stated)	i
CCN(CC)S(=O)(=O)N1CCC(C(=O)Nc2ccc3nc(CCc4ccccc4)[nH]c3c2)CC1	i
COc1ccc(-c2nc3s/c(=C\c4cccs4)c(=O)n3n2)cc1	i
CCOC(=O)c1c(NC(=O)c2ccc(S(=O)(=O)N3CCCC3)cc2)sc2c1CCN(C)C2	i
O=C(NCCC1=CCCCC1)c1ccc(CSc2ncn[nH]2)o1	i
COc1ccc(CCNc2oc(COc3ccccc3C)nc2C#N)cc1OC	38%*
O=[N+]([O-])c1cccnc1NCc1ccccc1	39%*
Cc1[nH]n(-c2ccccc2)c(=O)c1C1(C(F)(F)F)C(=O)Nc2c1c(=O)n(C)c(=O)n2C (configuration not stated)	i
COc1cc(NC(=O)CSc2nnc(-c3ccco3)c(-c3ccco3)n2)cc(OC)c1	31%*
Cc1ccc(-n2c(SCC(=O)Nc3cc(C)ccc3C)nc3c(c2=O)SCC3)cc1	i
C/C(=C\c1ccccc1)c1nc2ccc([N+](=O)[O-])cc2[nH]1	i
O=C1Nc2cc(Cl)c(Cl)cc2N(O)N1c1ccc(Br)cc1F	i
c1nc(N2CCC(c3nn[nH]n3)CC2)c2cc[nH]c2n1	i
COc1ccc(NC(=O)CSc2ncccn2)cc1	i
Cc1noc(-c2ccnc(Oc3ccc(CN4CCCC4)cc3C)c2)n1	i
O=C1CSC(c2ccc(Cl)cc2)N1c1ccccc1Cl (configuration not stated)	i
O=C(O)c1ccc(NC2=CC(=NS(=O)(=O)c3ccc(Cl)cc3)c3ccccc3C2=O)cc1	48%*
CCOc1cc(/C=C2/NC(=O)NC2=O)cc(Br)c1OCc1cccc(C(=O)O)c1	i
COc1ccccc1C(=O)C1C(=O)NC23CCN(C)CC2C1c1cccc(OC)c1O3 (configuration not stated)	i
O=C(Nc1ccc2nsnc2c1)N1CCC(c2ccccc2)C1 (configuration not stated)	i
O=C(CN1C(=O)C2CC=CCC2C1=O)N1CCC2(CC1)OCCO2 (configuration not stated)	i
Cc1cc(C)c(/C=C/C(=O)c2cccs2)c(C)c1	44%*
CC(=O)c1ccc(NC(=O)CCCOc2ccc(Cl)cc2)cc1	i
